In ChEMBL document CHEMBL4513148, “CO-ADD screening of Stellenbosch University (South Africa) compounds”:
Measured potencies and affinities stand elsewhere.

Tests used:
Klebsiella pneumoniae = conditions: Concentration 32 ug.mL-1; ASSAY_TEST Inhibition of Bacterial Growth; detection method Absorption (OD600); MEDIA CAMHB; plate type 384well; NBS; CORNING #3640; time 18 hr
Candida albicans = conditions: 32 ug/mL
Cryptococcus neoformans = conditions: Concentration 32 ug.mL-1; ASSAY_TEST Inhibition of Fungal Growth; detection method Resazurin; Absorption (OD600-OD570); plate type 384well; NBS; CORNING #3640

Row | SMILES | Inhibition (Klebsiella pneumoniae) [%] | Inhibition (Candida albicans) [%] | Inhibition (Cryptococcus neoformans) [%]
1 | CC(C)(COP(=O)(O)O)[C@@H](O)C(=O)NCCC(=O)NCCc1ccccc1 | 20.53 | 1.57 | 21.44
2 | CC(C)(CO)[C@H](O)C(=O)NCCC(=O)NCc1cn(C[C@H]2O[C@@H](n3ccc(N)nc3=O)[C@H](O)[C@@H]2O)nn1 | 19 | 2.72 | -1.6
3 | CC(C)(CO)[C@@H](O)C(=O)NCCC(=S)NCCc1ccccc1 | 23.06 | -0.77 | 0.82
4 | CC(C)(CO)[C@@H](O)C(=O)N/C=C/C(=O)NCCc1ccccc1 | 27.58 | 6.96 | -6.96
5 | CC(C)(CO)[C@H](O)C(=O)NCCCc1cn(C[C@H]2O[C@@H](n3ccc(N)nc3=O)[C@H](O)[C@@H]2O)nn1 | 15.48 | 1.6 | -4.03
6 | CCCCCCCNC(=S)CCNC(=O)[C@H](O)C(C)(C)CO | 15.93 | 2.87 | -3.35
7 | CC(C)(CN)C(O)C(=O)NCCC(=O)NCCc1ccccc1 (centres undefined) | 28.43 | 3.05 | 42.65
8 | CCCCCCCNC(=O)CCNC(=O)C(O)C(C)(C)C (centres undefined) | 17.81 | 1 | 0.36
9 | CC(C)(CO)[C@H](O)C(=O)NCCc1cn(C[C@H]2O[C@@H](n3ccc(N)nc3=O)[C@H](O)[C@@H]2O)nn1 | 11.31 | 0.57 | -3.52
10 | CC(C)(CO)[C@H](O)C(=O)NCCC(=O)OCc1cn(C[C@H]2O[C@@H](n3ccc(N)nc3=O)[C@H](O)[C@@H]2O)nn1 | 19.86 | 3.13 | -1.73
11 | C#CCNC(=O)[C@H](O)C(C)(C)CO | 17.37 | -0.84 | -0.61
12 | CC(C)(C)C(O)C(=O)NCCC(=O)NCCc1ccccc1 (centres undefined) | 24.7 | 0.67 | -0.45
13 | CCCCCCNNC(=O)CCNC(=O)[C@H](O)C(C)(C)CO | 13.13 | -0.25 | 3.11
14 | CC(C)(CO)[C@H](O)C(=O)NCc1cn(C[C@H]2O[C@@H](n3ccc(N)nc3=O)[C@H](O)[C@@H]2O)nn1 | 7.03 | -0.48 | 6.11
15 | CC(C)(CO)[C@@H](O)C(=O)NCCC(=O)NNCc1ccccc1 | 28.52 | 4.15 | -4.98
16 | CC(C)(CO)C(O)C(=O)NCCCOP(=O)(O)OCC1OC(n2ccc(N)nc2=O)C(O)C1O (centres undefined) | 14.41 | 3.26 | -6.1
17 | CCCCCCCNS(=O)(=O)CCNC(=O)[C@H](O)C(C)(C)CO | 15.06 | -2.91 | 2.56
18 | CC(CC(=O)NCCc1ccccc1)NC(=O)[C@H](O)C(C)(C)CO (some centres undefined) | 21.7 | 3.05 | 2.32
